A selection: hits, their analogues and other compounds. The true share with any hit is near 2.9%.
MEKK2 mut-MEK5: signal of MEK5 binding to mutant human MEKK2 PB1 domain. percent response, % at 10 µM. AID 1530. bead flow cytometry, Alexa488-MEK5 binding to MEKK2 mutant. hit rate 0.35% among 290,000; in the data active = percent response above about 24%, passing the limit was not always enough
MEKK2wt PB1 HTS: raises or lowers MEK5 binding to wildtype human MEKK2 PB1 domain; bead flow cytometry, Alexa488-MEK5 binding to MEKK2 WT; actives lie on both sides; binding response (% of control), % at 10 µM; hit rate 1.1% among 290,000; AID 1531; in the data active = binding response below about 67% or above about 130%
ABCB6 inh MLPCN: inhibitors of human ABC transporter ABCB6 | fluorescence ratio to DMSO, % at 10 µM | K562-ABCB6 porphyrin accumulation, flow cytometry, 1 h; active compounds read low | AID 602162 | Q9NP58 | hit rate 0.19% among 360,000;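 active = fluorescence ratio to DMSO below 75%, the collection mean minus 3 SD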;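 note: signal is porphyrin accumulated inside mitochondria; 100% equals median channel fluorescence of DMSO control wells; lower ratio means ABCB6 inhibition with less porphyrin fluorescence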
CRFBP-R2 block: blocks CRF-induced signaling of the CRF-BP/CRF-R2 complex; HEK293 CRF-R2/CRF-BP, CRF-induced calcium fluorescence; inhibition, % at 11.8 µM; hit rate 0.59% among 350,000;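 active = inhibition of the ligand-induced calcium signal above about 50% at the single tested concentration, limit read from the data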
CRFBP-R2 agonist: CRF-BP/CRF-R2 complex agonism; activation, % at 13.2 µM; hit rate 0.46% among 350,000; AID 588473; HEK293 CRF-R2/CRF-BP, calcium dye fluorescence (FLIPR); percent of saturating CRF peptide response;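 active = activation of at least 50%, plus an integration ratio under a set limit after plate pattern correction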;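 note: plate controls were neutral control wells without compound for no effect and CRF at EC100 for full effect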
MEKK3 PB1 HTS: MEKK3-MEK5 PB1 interaction, increase or decrease; Q99759; binding response (% of control), % at 10 µM; bead-based flow cytometry, Alexa488-MEK5 binding to MEKK3; actives lie on both sides; 0 = blocked by unlabeled MEK5, 100 = vehicle; AID 1529; hit rate 1.4% among 290,000;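 active = binding response more than 3 SD above or below the average of its plate-row segment, actives on both sides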;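 note: Alexa488 bead fluorescence after subtracting the streptavidin-only scavenger bead signal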
Target sequence (Q99759 whole entry, looked up): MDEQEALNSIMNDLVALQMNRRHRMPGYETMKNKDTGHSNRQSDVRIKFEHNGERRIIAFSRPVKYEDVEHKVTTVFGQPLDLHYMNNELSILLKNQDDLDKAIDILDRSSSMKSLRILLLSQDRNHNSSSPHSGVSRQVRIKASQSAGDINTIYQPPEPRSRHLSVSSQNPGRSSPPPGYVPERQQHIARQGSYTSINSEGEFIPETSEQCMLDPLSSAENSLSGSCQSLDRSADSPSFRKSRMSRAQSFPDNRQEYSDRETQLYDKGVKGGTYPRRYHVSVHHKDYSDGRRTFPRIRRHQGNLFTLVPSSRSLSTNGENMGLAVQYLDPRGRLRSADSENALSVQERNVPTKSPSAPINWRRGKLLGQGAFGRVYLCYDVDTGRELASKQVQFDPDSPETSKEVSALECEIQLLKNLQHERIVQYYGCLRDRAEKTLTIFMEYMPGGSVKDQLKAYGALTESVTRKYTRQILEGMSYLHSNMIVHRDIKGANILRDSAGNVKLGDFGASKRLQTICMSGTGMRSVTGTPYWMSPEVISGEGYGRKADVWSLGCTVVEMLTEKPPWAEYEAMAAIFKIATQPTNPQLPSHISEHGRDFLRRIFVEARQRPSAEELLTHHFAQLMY
MEKK2wt confirm: raises or lowers MEK5 binding to wildtype human MEKK2, retest | bead flow cytometry, Alexa488-MEK5 binding to MEKK2 WT; actives lie on both sides | hit rate 2.4% among 5,900 | AID 1892 | shares compounds with MEKK3 PB1 HTS | binding response (% of control), % at 10 µM; in the data active = binding response below about 16% or above about 210%; inactive = in between
MEKK2mut confirm: signal of MEK5 binding to mutant human MEKK2, retest; hit rate 2% among 5,900; percent response, % at 10 µM; shares compounds with MEKK3 PB1 HTS; AID 1893; bead flow cytometry, Alexa488-MEK5 binding to MEKK2 mutant; in the data active = percent response mostly above about 71%, no sharp cut-off; inactive = mostly below about 38%;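 note: higher means compound restores mutant binding toward wildtype level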
MEKK3 confirm: confirmation of inhibitors of MEK5 binding to human MEKK3; shares compounds with MEKK3 PB1 HTS; bead flow cytometry, Alexa488-MEK5 binding to MEKK3; active compounds read low; binding response (% of control), % at 10 µM; hit rate 1.8% among 5,900; AID 1894;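 active = binding response below 72% of control, or above a set upper limit, though filed actives all read lower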;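 note: 100% = DMSO only wells and 0% = binding blocked by excess unlabeled MEK5; lower values mean stronger disruption of MEK5 binding to MEKK3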
* hit, by the source's call; . = no result given; [ ] = another dose, or the depositor's remark.

SMILES | MEKK2 mut-MEK5 | MEKK2wt PB1 HTS | ABCB6 inh MLPCN | CRFBP-R2 block | CRFBP-R2 agonist | MEKK3 PB1 HTS | MEKK2wt confirm | MEKK2mut confirm | MEKK3 confirm
CN(CC(=O)Nc1cc(Cl)ccc1C#N)C1CCS(=O)(=O)C1 (stereo not given) | . | . | 101 | 6 | 0 | . | . | . | .
CN(C)CCCn1c(SCC(=O)N2c3ccccc3Sc3ccccc32)nc2ccccc2c1=O | 45 | 166* | 95 | -9 | 7 | 103 | 157 | 25 | 102
CCCC(=O)Nc1ccc(C(=O)NNC(=S)NC(=O)c2cccs2)cc1 | -1 | 95 | 96 | -8 | -2 | 96 | . | . | .
O=C(O)Cn1cc(CN2CCOCC2)c2ccccc21 | 3 | 104 | 100 | 5 | -1 | 106 | . | . | .
CC1(C)NC(=O)N(CCOc2ccc([N+](=O)[O-])cc2)C1=O | -40 | 49 | 104 | 1 | -2 | 42*[inhibitor] | 97 | 0 | 100
N#C/C(=C\c1ccc(N2CCOCC2)o1)c1ccccc1 | 4 | 90 | 105 | 35 | 6 | 99 | . | . | .
CCc1cccc2c(C(=O)C(F)(F)F)cn(CC(=O)N3CCOCC3)c12 | 6 | 124 | 90 | -27 | -1 | 147* | 105 | 2 | 107
CCOC(=O)c1nc2ccccc2nc1C | 0 | 108 | 105 | 6 | 1 | 143* | 103 | 8 | 102
Cc1occc1-c1nnc(SCC(=O)N2CCOCC2)n1CCc1ccccc1 | 5 | 111 | 98 | 4 | -1 | 113 | . | . | .
CCc1ccc(NC(=O)C2CCCN2S(=O)(=O)c2ccc3c(c2)n(C)c(=O)c(=O)n3C)cc1 (stereo not given) | -12 | 80 | 98 | 4 | -2 | 68*[inhibitor] | 103 | 6 | 104
COc1ccc(CN2CCNC(=O)C2CC(=O)NCc2cnn(C)c2)cc1OC (stereo not given) | 9 | 107 | 101 | -8 | 2 | 101 | . | . | .
COc1cccc(-c2nc(-c3ccccn3)no2)c1 | 3 | 103 | . | -12 | -1 | 102 | . | . | .
CCN(CC)CCOc1ncnc2c1oc1ccccc12 | 1 | 102 | 84 | -2 | 2 | 101 | . | . | .
CCc1nc2ccccc2c(C(=O)OCC(=O)NC(=O)c2cccn2C)c1C | -18 | 72 | 97 | -2 | -3 | 67*[inhibitor] | 101 | 3 | 105
CC1CCCCC1NC(=O)CSc1nnc(CC(=O)Nc2ccccc2F)n1C (stereo not given) | 3 | 101 | 87 | 1 | 0 | 97 | . | . | .
O=C(COC(=O)/C=C/c1cccs1)NC(=O)Cc1ccccc1 | -2 | 112 | 95 | 10 | -2 | 138* | 101 | 3 | 101
CN1CCC(OC(=O)c2cc3cc(Br)ccc3oc2=O)CC1 | 3 | 110 | 89 | 16 | -1 | 103 | . | . | .
COC(=O)c1c(NC(=O)c2ccc(OC(C)C)cc2)sc2c1CC(C)(C)NC2(C)C | 46 | 173* | 102 | -13 | 0 | 104 | 160 | 28 | 106
COc1cccc(N/C(SCc2ccccc2Cl)=C(/C#N)C(=O)NCc2cccs2)c1 | -1 | 98 | 100 | -8 | 10 | 121 | . | . | .
COc1cccc(CNC(=O)CCS(=O)(=O)c2ccc3c(c2)CC(C)N3C(=O)C2CC2)c1 (stereo not given) | 6 | 104 | 100 | 18 | -2 | 102 | . | . | .
CCOc1cccc2c1OC(c1cc(OC)c(OC)c(OC)c1)N1N=C(c3ccc(C)o3)CC21 (stereo not given) | 8 | 6.0* | 423 | -2 | 2 | 15*[inhibitor] | 93 | -9 | 100
CCOc1ccc(N(CC(=O)NC2CCCCC2)S(=O)(=O)c2ccccc2)cc1 | -1 | 99 | 98 | -10 | -2 | 103 | . | . | .
COc1ccc(NC(=O)C2C(=O)NC3(C)CC2c2ccccc2O3)cc1 (stereo not given) | -8 | 96 | 105 | -1 | 0 | 88 | . | . | .
CCCCCCCCCCn1c2c(c(=N)c3c1CCC3)CCC2 | 10 | 140* | 89 | -41 | 20 | 108 | 110 | 6 | 96
CCNC(=S)N(CCc1c(C)[nH]c2ccc(Cl)cc12)Cc1cccnc1 | 29* | 127 | 95 | -18 | -3 | 106 | 118 | 10 | 104
SMILES | MEKK2 mut-MEK5 | MEKK2wt PB1 HTS | ABCB6 inh MLPCN | CRFBP-R2 block | CRFBP-R2 agonist | MEKK3 PB1 HTS | MEKK2wt confirm | MEKK2mut confirm | MEKK3 confirm
COc1ccc(/C=N/Nc2cc(N3CCCC3)nc(N3CCCC3)n2)cc1 | 4 | 142* | 107 | -79 | 2 | 130* | 160 | 33 | 108
COc1ccc(C(=O)NNC(=S)NC(=O)c2ccco2)cc1 | 2 | 105 | 104 | 7 | 33 | 109 | . | . | .
Cn1c(O)c(N=NC(=O)c2cc(-c3cccs3)nc3ccccc23)c2ccccc21 | 1 | 100 | 97 | 2 | 0 | 130* | 99 | 0 | 105
CCCCN(C)CC(O)Cn1cc(/C=C/C(=O)c2ccc(OCC)cc2)c2ccccc21 (stereo not given) | 62* | 200* | . | . | . | 108 | 169 | 42 | 101
C(=C\c1nc(N2CCCCCC2)c2ccccc2n1)/c1ccccc1 | 17 | 144* | 93 | -17 | 1 | 100 | 154 | 19 | 108
CCOC(=O)c1nnn(-c2nc(OC)nc(N3CCCC3)n2)c1-c1ccccc1 | . | . | 99 | -30 | -4 | . | . | . | .
Cc1sc2nc(SCC(=O)N(C)c3ccccc3)n(C)c(=O)c2c1C | 0 | 107 | 106 | -13 | -2 | 103 | . | . | .
Cc1cccc(N2CCN(C(=O)c3cccc(N4C(=O)C5C6C=CC(C6)C5C4=O)c3)CC2C)c1 (stereo not given) | 3 | 104 | 94 | -6 | 1 | 100 | . | . | .
CCC(c1nnnn1CCOC)N1CCN(Cc2ccccc2OC)CC1 (stereo not given) | 25* | 110 | 102 | 10 | 1 | 117 | 111 | 5 | 104
C=CCN1c2ccccc2[C@]23C[C@@H](C(=O)OC)N=C2NC(C(=O)OC)=C(C(=O)OC)[C@H]13 | 1 | 150* | 102 | -1 | -2 | 126 | 97 | -6 | 98
O=C(NCc1ccc(S(=O)(=O)Nc2ccccc2Cl)s1)c1ccccc1 | -11 | 97 | 105 | -4 | -3 | 94 | . | . | .
Cc1cc2ccccc2n1CCNC(=O)c1ccccc1 | -33 | 75 | 102 | -12 | -1 | 66*[inhibitor] | 30 | -32 | 59*
O=C(Nc1ccc(Cl)cn1)c1ccc2c(Cl)c3c(nc2c1)CCC3 | -13 | 47*[inhibitor] | 98 | 0 | 2 | 40*[inhibitor] | 79 | -19 | 70*

Source: PubChem
